# Source: PubChem
# Compounds with a hit are over-represented: about 9.2% of the library has one in this group of screens.
# ELG1 DNA repair: qHTS screen for small molecules that inhibit ELG1-dependent DNA repair in human embryonic kidney (HEK293T) cells expressing luciferase-tagged ELG1; HEK293T ELG1-luciferase reporter, luminescence, 16 h; DNA damage induced by 5-fluorouridine; 2.3% of 330,000 active; Potency, µM (series often up to 46.1 µM), without a hit: at the top dose activity change, negative = inhibition, actives largely listed as inhibitors; note: % is set by controls: 0 for no effect and ±100 for the full control effect; nearly all actives have a fitted effect of over 55% in size
#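 Quantitative HTS, concentration-response format. 2,000 cells/well co-treated with 5-fluorouridine and compound, 16 hr in 5% CO2 at 37 °C; ONE-Glo luminescence read after 30 min.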
# SMN2 splice enh: qHTS Assay for Enhancers of SMN2 Splice Variant Expression | HEK293 SMN2-luciferase splicing reporter, luminescence, 30-36 h | Potency, µM (titrated, usually from 46.1 µM), for the others: at the top dose activity change, positive = activation, hits mostly activators | 2.8% of 210,000 active; note: % of control where 0% means no effect; nearly all actives have a fitted effect of over 55% in size
#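 HEK293 cells carry an SMN2 minigene-luciferase reporter in which exon 7 inclusion puts luciferase in frame. Cells were seeded at 2000 cells/well, attached for 10-12 hours, then exposed to compounds for 30-36 hours at 37C before ONE-Glo luminescence.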
# FLuc modulator: qHTS profiling assay for firefly luciferase inhibitor/activator using purifed enzyme and Km concentrations of substrates (counterscreen for miR-21 project); Luciferin 4-monooxygenase (Photinus pyralis), P08659; purified FLuc, Km substrates, luminescence inhibition; Potency, µM (titrated, usually from 57.5 µM), inactives show at the top dose activity change, negative = inhibition, usual class: inhibitors; 6.9% of 360,000 active; AID 588342, 2011;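 note: plate controls were vehicle for no effect and reference inhibitor for full effect; nearly all actives have a fitted effect of over 55% in size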
# Target sequence (P08659 whole entry, looked up): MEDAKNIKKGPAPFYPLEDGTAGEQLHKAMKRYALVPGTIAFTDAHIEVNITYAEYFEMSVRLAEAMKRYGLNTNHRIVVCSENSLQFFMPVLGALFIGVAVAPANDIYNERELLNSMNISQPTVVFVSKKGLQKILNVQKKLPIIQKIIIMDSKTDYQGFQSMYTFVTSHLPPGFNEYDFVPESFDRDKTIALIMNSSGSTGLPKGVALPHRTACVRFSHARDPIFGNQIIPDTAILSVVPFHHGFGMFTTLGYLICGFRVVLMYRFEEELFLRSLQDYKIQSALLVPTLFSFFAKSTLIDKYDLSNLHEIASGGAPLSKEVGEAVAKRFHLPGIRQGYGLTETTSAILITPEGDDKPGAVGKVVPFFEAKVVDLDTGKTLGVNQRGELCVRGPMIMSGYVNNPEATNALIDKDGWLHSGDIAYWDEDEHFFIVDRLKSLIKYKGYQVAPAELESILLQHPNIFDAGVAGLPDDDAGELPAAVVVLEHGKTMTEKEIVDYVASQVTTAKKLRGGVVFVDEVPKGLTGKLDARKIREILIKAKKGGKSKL
#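 Biochemical qHTS of compounds, final roughly 60 µM downward over six points, against 10 nM purified firefly luciferase using Km concentrations of substrates (10 uM D-luciferin, 10 uM ATP) in Tris acetate pH 7.5 buffer; luminescence output.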
# NPC1 promoter act: qHTS Assay for NPC1 Promoter Activators | 2.4% of 320,000 active | Huh7 NPC1 promoter luciferase reporter, 24 h | Potency, µM (highest dose often 9.22 µM), for inactives: at the top dose activation, usual class: activators; note: % of control where 0% means no effect; nearly all actives have a fitted effect of over 60% in size
#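 Readout is luciferase luminescence, reflecting NPC1 promoter activation in stably transfected Huh7 cells after 24 h compound exposure at 37 °C in reduced-serum medium with 10% FBS.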
# Rab9 prom act: qHTS Assay for Rab9 Promoter Activators; Potency, µM (highest dose often 9.22 µM), inactives show top-dose activation, negative = inhibition, actives largely listed as activators; Huh7 Rab9 promoter-luciferase reporter, luminescence, 24 h; AID 485297, 2010; 2.8% of 320,000 active; note: % of control where 0% means no effect; nearly all actives have a fitted effect of over 60% in size
#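 Luminescence read-out: Huh7 cells stably expressing Rab9-luciferase, treated 24 h with compound at 37 °C, then lysed with luciferase reagent for 10 min at ambient before reading.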
# ELG1 genotoxic: qHTS screen for small molecules that induce genotoxicity in human embryonic kidney (HEK293T) cells expressing luciferase-tagged ELG1; HEK293T ELG1-luciferase reporter, luminescence, 16 h; Potency, µM (doses to about 46 µM), inactives show at the highest dose activity change, positive = activation, usual class: activators; 1.3% of 330,000 active; note: % of control where 0% means no effect; nearly all actives have a fitted effect of over 60% in size
#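 HEK293T cells expressing luciferase-tagged ELG1 were treated with compound or DMSO for 16 hr at 37°C. Luciferase activity was then read after 30 min with ONE-Glo at room temperature; rising signal flags genetic stress.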
# The depositor's hits bear a star; ? = inconclusive; . = no result shown; [ ] = dose if it differs, or a comment. Calls come from the whole dose curve; as a rule, active = well fitted curve in the direction sought with a large enough effect; inconclusive = small, poorly fitted or top-dose-only effect, or another doubt; inactive = no such curve, though single readings can be large; an effect the other way counts as inactive or inconclusive. Potency is the fitted concentration of half-maximal effect.
SMILES,ELG1 DNA repair,SMN2 splice enh,FLuc modulator,NPC1 promoter act,Rab9 prom act,ELG1 genotoxic
COc1ccc(/C=C(/CC(=O)Nc2ccccc2)c2nc3ccccc3s2)cc1,?,-22%,21µM*,13%,27%,9%
CCOC(=O)c1sc(NC(=O)c2c(OC)cccc2OC)nc1C,2%,2%,4%[2.3 µM],-3%,22%,1%
S=C(Nc1ccccc1)Nc1ccc(Cl)cc1Cl,8%,26%,27µM*,3.2µM*,?,21µM*
COc1ccccc1CNC(=O)CCNS(=O)(=O)c1cc(Br)cnc1N,1%,.,1%,-4%,-5%,-4%
CCOC(=O)c1csc(NC(=O)COc2ccc(Cl)cc2Cl)n1,-5%,-8%,24µM*,-2%,-8%,0%
COc1cc(/C=C/[N+](=O)[O-])ccc1OCc1cccc(C(=O)O)c1,?,1.3µM*,0.21µM*,1µM*,1.3µM*,?
CCOc1cc(-c2nc(-c3ccccc3OC)no2)cc(OCC)c1OCC,?,?,3%,0%,-4%,-28%
O=C(COc1ccc(Cl)cc1Cl)NN=C1CCCCC1,8%,-18%,7.6µM*,0%,-7%,1%
COC(=O)c1sccc1NC(=O)COc1ccc(F)cc1Cl,?,14%,?,4%,23%,?
O=C(Nc1ccc2ccccc2n1)c1ccccc1Cl,?,.,1.3µM*,0.71µM*,0.56µM*,?
NS(=O)(=O)c1cccc(NC(=O)CSc2nnc(C3CC3)n2-c2ccccc2)c1,-2%,.,.,.,.,1%
Cc1[nH]c2ccccc2c1/C=C/c1nc2ccccc2c(=O)n1CCO,1.8µM*,6%,?,20%,-34%,-4%
Cc1ccc(NC2=CC(c3ccccc3F)N(c3ccc(C)cc3)C2=O)cc1 (stereo not given),.,18%,1%,.,.,.
CCOC(=O)c1ccc(NCc2nc3ccccc3[nH]2)cc1,?,3%,21µM*,?,?,?
O=S(=O)(c1ccc(NC(=S)N2CCN(c3ccc(O)cc3)CC2)cc1)N1CCOCC1,8.2µM*,-74%,1%,-1%,0%,-6%
COc1ccc(C(=O)Cn2c(C(=O)/C=C/c3ccccc3)nc3ccccc32)cc1,?,.,-22%,1%,-11%,?
c1ccc(COc2ccc(OCCCN3CCCC3)cc2)cc1,?,6.3µM*,3.4µM*,1µM*,0.63µM*,?
CSc1ncccc1C(=O)OCC(=O)c1ccccc1,-11%,2%,12µM*,1%,0%,4%
N#Cc1ccsc1NC(=O)COC(=O)c1cc2ccccc2cc1O,?,22µM*,4.3µM*,18%,3.2µM*,?
COc1ccccc1CNC(=O)CCCNC(=O)c1ccc(Cl)cc1,-1%,.,-3%,-1%,6%,3%
COc1ccc(CCn2c(C3CCCCC3)nc3c(c(=O)c4ccccc4n3C)c2=O)cc1,16µM*,.,-1%,1%,0%,-8%
COC(=O)[C@@H]1C[C@]2(OC(=O)c3ccccc3)C=CC(=O)C[C@@H]2N1C(=O)OCc1ccccc1,15µM*,-27%,-15%,4%,-15%,-15%
CCC(=O)N1c2ccccc2C(N(C(C)=O)c2ccccc2)CC1C (stereo not given),?,5.6µM*,6%,-12%,-3%,?
CSc1ccc(/C=C/C(=O)N2CCN(c3ccccn3)CC2)cc1,1%,.,13µM*,4%,0%,3%
COc1ccccc1NC(=O)C/C(C)=N/NC(=O)COc1c(Br)cc(Br)cc1OC,-11%,-6%,-6%,-4%,-4%,0%
SMILES,ELG1 DNA repair,SMN2 splice enh,FLuc modulator,NPC1 promoter act,Rab9 prom act,ELG1 genotoxic
CN(Cc1nc2ccccc2c(=O)[nH]1)C(=O)c1cc2c(s1)CCCCC2,-14%,.,.,.,.,4%
C=CCN=c1scc(-c2ccco2)n1/N=C/c1ccc(O)c(O)c1O,?,.,4.8µM*,20%,?,?
O=C(CNc1ccccc1Cl)Nc1cc(S(=O)(=O)N2CCOCC2)ccc1Cl,?,.,1%,0%,-1%,-7%
Cc1cc(O)c(C(c2cccc(F)c2)N2CCN(c3ccccc3)CC2)c(=O)n1Cc1ccco1 (stereo not given),.,.,-17%,.,.,.
COc1cccc(OC)c1C(=O)OCC(=O)Nc1ccc(OC(F)(F)F)cc1,21µM*,0%,-3%,26%,-2%,-5%
COc1ccc(/C=C/c2nc(N)nc(-c3ccccc3O)n2)cc1,-9%,-15%[1.84 µM],?,-1%,0%,0%
O=C(O)c1ccc(-c2ccc(OS(=O)(=O)c3ccccc3F)cc2)cc1,?,.,12µM*,?,?,?
O=C(Cc1ccccc1)Nc1nc2ccc(Cl)cc2c2nc(-c3ccco3)nn12,.,-7%,.,.,.,.
O=c1c2ccccc2nnn1CSc1ccc2c(c1)OCCO2,?,7.1µM*,9.5µM*,1.6µM*,1.8µM*,18%
CNS(=O)(=O)c1cn(CC(=O)NCc2ccc(N(C)C)cc2)cc1S(=O)(=O)NC,12%,.,6%,-1%,-3%,2%
O=C(Nc1cc(C(=O)Nc2ccccc2C(=O)O)cc(C(=O)Nc2ccccc2C(=O)O)c1)c1ccccc1,-1%,.,3%,0%,-3%,23%
CCS(=O)(=O)c1ccc(-c2csc(-c3ccc(Cl)cc3)n2)c(Cl)c1Cl,18%,-6%,?,0%,2%,18µM*
COc1ccccc1Nc1nnc(SCC(=O)NC2CC2)s1,?,.,-9%,-1%,2%,7%
Cc1ccc(C(=O)Nc2cccc(Oc3ccccc3)c2)o1,?,13%,19µM*,29%,?,?
Cc1onc(-c2ccccc2)c1C(=O)OCC(=O)Nc1cccc(Cl)c1,13µM*,.,1%,1%,-2%,-9%
S=C(Nc1cc(Cl)ccc1Oc1ccccc1)N1CCN(c2ccccn2)CC1,-14%,.,0%,-4%,-9%,-3%
COc1cccc(-c2ccc3ncnc(NCc4cccc(F)c4)c3c2)c1,.,.,-1%,-2%,-2%,.
Cc1cc(=O)[nH]c(SCC(=O)NN(c2ccccc2)c2ccccc2)n1,?,.,-2%,-1%,-11%,-1%
CCn1c(SCC(=O)Nc2ccc3c(c2)OCCO3)nnc1-c1c[nH]c2ccccc12,-4%,.,13µM*,-2%,-3%,1%
CCOC(=O)c1sc(NC(=O)CC(C)c2ccccc2)nc1C (stereo not given),?,.,-2%,-20%,-5%,-4%
